Compound activity deposited in PubChem by several laboratories.
EWS-Fli inh – inhibitors of EWS/Fli oncoprotein transcriptional activity | A673 NR0B1-luciferase reporter, viability-normalised | inhibition, % at 12.6 µM | 350,000 tested, 0.67% active;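 active = mean inhibition of at least 50% after viability correction, with every replicate also passing that limit; inconclusive = mean reaches 50% but only one of two replicates passes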;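 also: firefly luciferase signal divided by Alamar Blue viability fluorescence both relative to DMSO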
PAX8 reporter – inhibitors of PAX8 transcriptional activity in RMG-I cells; RMG-I TPO-luciferase reporter, SteadyGlo, 24 h; inhibition, % at 12.6 µM; 360,000 tested, 1.2% active;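 active = mean replicate inhibition at least 60% with every replicate also reaching 60%; inconclusive = only one of the two criteria is met; inactive = mean below 60% and not all replicates reaching 60%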;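 also: luciferase light reporting Pax8 driven TPO promoter activity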
TWEAK Fn14 block – blocks TWEAK-Fn14 interaction in a reporter cell assay | TWEAK-stimulated Fn14 reporter cells, luciferase luminescence, 8 h | inhibition, % at 10 µM | 360,000 tested, 2% active; in the data active = inhibition above about 50%
TROY NFkB inh – blocks TROY-dependent signaling in reporter cells; Q293 LMP1-TROYcd NF-kB luciferase reporter, 4 h; inhibition, % at 10 µM; 360,000 tested, 0.98% active; AID 1347056;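 active = compounds whose plate-normalised and pattern-corrected inhibition of the luciferase reporter signal at the single screening dose is 50% or more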
LGR2 inh – blocks bursicon-induced cAMP signaling via Drosophila LGR2; HEK293 LGR2, CRE-luciferase, bursicon-stimulated, 4 h; inhibition, % at 9.99 µM; 380,000 tested, 0.35% active; AID 720647;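 active = drop in luminescence signal, shown as inhibition above about 50% in the replicate tests, limit read from the data, passing the limit was not always enough; inconclusive = probably only some replicates passing the limit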;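 also: agonist challenge used bursicon conditioned medium at about half maximal strength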
Hits are given with their value; i = inactive; ? = inconclusive; nt = no result given; ! = not confirmed by another sample. Compounds with a hit are over-represented: about 2.8% of the library has one in this group of screens.

SMILES	EWS-Fli inh	PAX8 reporter	TWEAK Fn14 block	TROY NFkB inh	LGR2 inh
C[C@@H]1CN([C@H](C)CO)C(=O)c2cccc(NS(=O)(=O)c3ccc(Cl)cc3)c2O[C@H]1CN(C)C(=O)Nc1ccccc1	i	i	nt	nt	i
C[C@@H]1CN([C@H](C)CO)C(=O)c2cc(NS(=O)(=O)c3ccc(F)cc3)ccc2O[C@@H](C)CCCCO[C@H]1CN(C)S(=O)(=O)c1ccc(Cl)cc1	i	98	nt	nt	i
Cc1occc1-c1nc(-c2ccccn2)no1	nt	i	62	i	nt
COc1cc(C(=O)N/N=c2/sc3ccccc3n2C)cc(OC)c1OC	i	i	i	i	i
COCC(=O)Nc1ccc2c(c1)C(=O)N(C)C[C@H](OC)[C@H](C)CN(C(=O)Cc1ccccn1)[C@H](C)CO2	i	i	nt	nt	i
Cc1ccnc(Nc2nc(-c3ccc(F)cc3)cs2)c1	i	i	i	59	i
O=C(Nc1ccc(F)cc1)N1C[C@@H]2N[C@H](C1)C2c1ccc(-c2ccccc2F)cc1 (stereo not given in full)	i	108!	nt	nt	i
COc1cc([C@@H]2c3cc4c(cc3[C@@H](O[C@@H]3O[C@@H]5CO[C@@H](C)O[C@H]5[C@H](O)[C@H]3O)[C@H]3COC(=O)[C@H]23)OCO4)cc(OC)c1O	54	i	i	i	i
COc1ccc2c(c1)c(/C=N/Nc1nc3ccccc3[nH]1)c(C)n2C	i	i	88	54	59
O=C(C[C@@H]1CC[C@H](NC(=O)C2CCC2)[C@@H](CO)O1)NCC1CC1	i	i	nt	nt	i
CCCC(=O)N1CCC2(CC1)CN(C(=O)Nc1c(C)noc1C)[C@@H](CO)c1c2c2ccc(OC)cc2n1C	i	nt	nt	nt	i
Cc1ccc(C(=O)NCc2ccco2)cc1S(=O)(=O)N1CCCCC1	i	nt	i	i	i
C[C@H](CO)N1C[C@H](C)[C@H](CN(C)S(=O)(=O)c2ccc(F)cc2)OCCCC[C@H](C)Oc2ccc(NC(=O)Nc3ccc(F)cc3)cc2C1=O	i	76	nt	nt	i
CC1CCN(c2ccc(-c3cccc(NC(=O)c4ccco4)c3)nn2)CC1	i	i	53.4	i	i
Cc1ccc(S(=O)(=O)N(C)C[C@@H]2Oc3ccc(NC(=O)Nc4cccc5ccccc45)cc3C(=O)N([C@@H](C)CO)C[C@@H]2C)cc1	i	i	nt	nt	i
Cc1cc(-n2c(SCC(=O)Nc3ccc(F)c(F)c3)nc3n[nH]c(C)c3c2=N)ccc1Cl	i	77	i	i	i
CCN(CC)S(=O)(=O)c1ccc(Cl)c(NC(=S)NC(=O)C2CCCC2)c1	i	i	56	55	i
CN(C)CC(=O)N[C@H]1CC[C@@H](CC(=O)NCCN2CCCCC2)O[C@H]1CO	i	i	nt	nt	i
C[C@H](CO)N1C[C@H](C)[C@H](CN(C)Cc2ccc(-c3ccccc3)cc2)Oc2c(NS(=O)(=O)c3ccc(F)cc3)cccc2C1=O	i	65	nt	nt	i
C/C(=N\NC(=O)c1ccc2c(c1)OCCO2)c1ccccc1	i	i	70	i	i
Cc1ccc(S(=O)(=O)N(C)C[C@H]2Oc3ccc(NC(=O)Nc4ccc5c(c4)OCO5)cc3CC(=O)N([C@H](C)CO)C[C@@H]2C)cc1	i	i	nt	nt	i
CNc1ccc(Br)cc(C(=O)/C=C/c2ccc(OC)cc2OC)c1=O	i	i	i	i	i
O=C(CC(Nc1ccc(Cl)cc1Cl)C(=O)O)c1ccccc1 (stereo not given)	i	i	95	87	i
CCOC(=O)c1ccc(Nc2nc(C)cc(C)n2)cc1	i	i	i	i	i
CC(C)CNS(=O)(=O)c1ccc(CCC(=O)Nc2cc(Cl)ccc2Oc2ccccc2)cc1	nt	nt	i	i	i
SMILES	EWS-Fli inh	PAX8 reporter	TWEAK Fn14 block	TROY NFkB inh	LGR2 inh
Cc1cc(C(=O)Nc2ccc3c(c2)C(=O)N(C)[C@@H]2CC[C@H](CC(=O)O)O[C@@H]2CO3)no1	i	i	nt	nt	i
O=C(/C=C\Nc1ccc2c(c1)OCO2)c1cccs1	i	i	i	i	i
CCOC(=O)c1[nH]c(C)c(C(=O)OCC(=O)NC(C)c2ccc(F)cc2)c1C (stereo not given)	54	i	i	i	i
C[C@@H]1CN([C@@H](C)CO)C(=O)Cc2cc(NC(=O)Nc3ccccc3)ccc2O[C@@H]1CN(C)S(C)(=O)=O	i	i	nt	nt	i
CCOc1ccc(-c2[nH]ncc2-c2ccc(Cl)cc2)c(O)c1	i	i	i	i	i
CC(Oc1ccc(Br)cc1)C(=O)Nc1nc(-c2ccccn2)cs1 (stereo not given)	i	i	i	61.2	i
C[C@@H]1CCCCO[C@H](CN(C)C(=O)Cc2ccccc2)[C@@H](C)CN([C@@H](C)CO)C(=O)c2cc(NS(=O)(=O)c3ccc(Cl)cc3)ccc2O1	i	79	nt	nt	i
CNC(=O)/C(C#N)=C\c1cc(C)n(-c2ccc(N3CCOCC3)cc2)c1C	i	i	i	i	i
CC(=O)OC(C)(C)/C=C/C(=O)[C@](C)(O)C1[C@H](O)C[C@@]2(C)C3CC=C4C(C=C(O[C@@H]5O[C@H](CO)[C@@H](O)[C@H](O)[C@H]5O)C(=O)C4(C)C)[C@]3(C)C(=O)C[C@]12C (stereo not given in full)	i	101.7	i	i	?
CCC(C)c1ccc(NC(=O)c2ccco2)cc1 (stereo not given)	58	i	66	i	52
O=C1C=CC(=Nc2ccc3c(c2)Cc2ccccc2-3)O1	i	i	i	65	i
CN(C)C(=O)C[C@H]1CC[C@H]2[C@H](COc3ccc(NC(=O)C4CCOCC4)cc3C(=O)N2C)O1	i	i	nt	nt	i
Cc1ccc(C(=O)N/N=C/C2=Cc3ccccc3OC2C)cc1 (stereo not given)	i	i	i	i	i
C/C=C/c1ccc([C@@H]2[C@H](CO)N(Cc3cncnc3)C23CN(C(C)=O)C3)cc1	i	i	nt	nt	i
CCCCNCc1nc2ccccc2c(=O)[nH]1	i	i	i	i	nt
CCCNC(=O)C[C@H]1CC[C@H]2[C@@H](COC[C@H](O)CN2C(=O)c2cc(Cl)cc(Cl)c2)O1	i	i	nt	nt	i
c1ccc2c(Nc3nc(N4CCOCC4)c4ccccc4n3)cccc2c1	i	i	52	i	i
C[C@H](CO)N1C[C@H](C)[C@@H](CN(C)C)Oc2ccc(NC(=O)Nc3cccc4ccccc34)cc2CC1=O	nt	i	nt	nt	i
O=C(C[C@@H]1CC[C@H]2NC[C@@H](O)COC[C@@H]2O1)NCCN1CCCC1	i	nt	nt	nt	i
COc1ccc(-c2oc(=O)c3cc(OC)c(OC)cc3c2/C=C/c2ccc(OC(C)=O)cc2)cc1	i	i	i	i	i
CCCN(C)C[C@@H]1OCCCC[C@H](C)Oc2ccc(NS(C)(=O)=O)cc2C(=O)N([C@@H](C)CO)C[C@H]1C	i	i	nt	nt	i
CCN(CC)c1ccc2cc(C(=O)Nc3ccccn3)c(=O)oc2c1	nt	nt	87.3	53.5	nt
CC(NC(=O)/C(C#N)=C/c1ccc([N+](=O)[O-])o1)c1ccccc1 (stereo not given)	69	i	i	i	i
O=C(CCCO)NC1Cc2ccccc2C1	i	i	60	i	i
CC(C)c1ccc(NC(=O)Nc2nc(C(N)c3ccccc3)cs2)cc1 (stereo not given)	i	i	i	i	94
